Measured values reported in the supplement of paper PMC7380943.
Structures can show the parent of a compound that is named as a salt.

Each compound was assayed on CLZ3 (HCA2 human fibroblast dual HR-NHEJ reporter) (assay: NHEJ repair efficiency (GFP+ cells) relative to control (log10 fold); higher = more non-homologous end joining). Conditions: 5 µM; doxycycline 0.5 ug/mL.
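Wherever HR repair efficiency (tdTomato+ cells) relative to control is given: compound given one day before doxycycline, which switches on I-SceI endonuclease expression to create double-strand breaks within the integrated reporter.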
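Wherever NHEJ repair efficiency (GFP+ cells) relative to control is given: compound given one day ahead of doxycycline, which switches on I-SceI endonuclease to cut the chromosomally integrated reporter and create DSBs.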

Row | Structure (SMILES) | NHEJ repair efficiency (log10)
1 | CC(C)=CCC[C@](C)(O[C@@H]1O[C@H](CO[C@@H]2OC[C@H](O)[C@H](O)[C@H]2O)[C@@H](O)[C@H](O)[C@H]1O)[C@H]1CC[C@]2(C)[C@@H]1[C@H](O)C[C@@H]1[C@@]3(C)CC[C@H](O[C@@H]4O[C@H](CO)[C@@H](O)[C@H](O)[C@H]4O[C@@H]4O[C@H](CO)[C@@H](O)[C@H](O)[C@H]4O)C(C)(C)[C@@H]3CC[C@]12C [Ginsenoside Rb2] | 0.0156
2 | COC(=O)C1=CO[C@@H](O)[C@@H]2C(CO)=CC[C@H]12 [Genipin] | -0.0273
3 | O=C(O)C1=C[C@@H](O)[C@@H](O)[C@H](O)C1 [Shikimic Acid] | 0.128
4 | CC(C)C(C)C(O)C(O)C(C)C1CCC2C3COC(=O)C4CC(O)C(O)CC4(C)C3CCC12C (centres undefined) [Brassinolide] | -0.122
5 | C[C@@H]1O[C@@H](O[C@@H]2[C@@H](O)[C@H](OCCc3ccc(O)c(O)c3)O[C@H](COC(=O)/C=C/c3ccc(O)c(O)c3)[C@H]2O)[C@H](O)[C@H](O)[C@H]1O [Isoacteoside] | -0.112

The compounds below were run on CLZ3 (HCA2 human fibroblast dual HR-NHEJ reporter) (assay: HR repair efficiency (tdTomato+ cells) relative to control (log10 fold); higher = more homologous recombination). Conditions: 5 µM; doxycycline 0.5 ug/mL.

Row | Structure (SMILES) | HR repair efficiency (log10)
6 | COc1ccc(-c2cc(=O)c3c(OC)c(OC)c(OC)c(OC)c3o2)cc1 [Tangeretin] | -0.0674
7 | COc1ccc(/C=C/C(=O)O)cc1O [Isoferulic Acid] | 0.0607
8 | C/C=C(/C)C(=O)OC(C)(C)[C@@H]1Cc2c(ccc3ccc(=O)oc23)O1 [Columbianadin] | -0.0376
9 | C[C@@H]1C(=O)O[C@H]2C[C@@]34O[C@@H]5OC(=O)[C@H](O)[C@@]56[C@H](C(C)(C)C)[C@H](O)C(OC3=O)[C@]64[C@]21O (some centres undefined) [Ginkgolide J] | 0.076
10 | C=C1[C@H]2CC[C@]3([C@@H]1O)[C@H]1C[C@@H]4C5(C)CCCC4([C@@H]1N(CC)C5)[C@@H]3[C@H]2O [Denudatine] | 0.0616
11 | O=C(/C=C/c1ccc(O)c(O)c1)O[C@@H]1C[C@@](OC(=O)/C=C/c2ccc(O)c(O)c2)(C(=O)O)C[C@@H](O)[C@@H]1O [Cynarin (1,5-Di-O-caffeoylquinic acid)] | 0.0943
12 | Nc1ncnc2c1ncn2[C@@H]1O[C@H](CO)C[C@H]1O [Cordycepin] | -0.139
13 | COc1cc2ccc(=O)oc2c(O[C@@H]2O[C@H](CO)[C@@H](O)[C@H](O)[C@H]2O)c1O [Fraxin;Fraxoside; Paviin] | 0.0876
14 | O=C(O)c1cc(O)c2c(c1)[C@@H]([C@H]1c3cc(C(=O)O)cc(O)c3C(=O)c3c(O[C@@H]4O[C@H](CO)[C@@H](O)[C@H](O)[C@H]4O)cccc31)c1cccc(O[C@@H]3O[C@H](CO)[C@@H](O)[C@H](O)[C@H]3O)c1C2=O [Sennoside B] | 0.0301
15 | CC1(C)OC(=O)C=C[C@]2(C)[C@H]3CC[C@@]4(C)[C@H](c5ccoc5)OC(=O)[C@H]5O[C@]54[C@]3(C)C(=O)C[C@@H]12 [Obacunone] | 0.0481
16 | OC[C@H]1O[C@@H](Oc2cc(O)cc(/C=C/c3ccc(O)cc3)c2)[C@H](O)[C@@H](O)[C@@H]1O [Polydatin] | 0.288
17 | O=C(/C=C/c1ccc(O)c(O)c1)O[C@H]1[C@H](O)C[C@](O)(C(=O)O)C[C@H]1O [Cryptochlorogenic Acid] | 0.168
18 | C[C@]12C[C@@H](O)[C@@H]3C[C@@]1(O[C@@H]1O[C@H](CO)[C@@H](O)[C@H](O)[C@H]1O)[C@@]3(COC(=O)c1ccccc1)C(=O)O2 [Albiflorin] | 0.153
19 | OCCc1ccc(O)c(O)c1 [Hydroxytyrosol] | 0.228
20 | NCCCC(=O)O [γ-Aminobutyric Acid] | 0.0562
21 | C[C@@H]1O[C@@H](OC[C@H]2O[C@@H](OCCc3ccc(O)c(O)c3)[C@H](O)[C@@H](O)[C@@H]2OC(=O)/C=C/c2ccc(O)c(O)c2)[C@H](O)[C@H](O)[C@H]1O [Forsythoside A] | 0.189
22 | CC(CCC(OC1OC(COC2OC(CO)C(O)C(O)C2O)C(O)C(O)C1OC1OC(CO)C(O)C(O)C1O)C(C)(C)O)C1CCC2(C)C3CC=C4C(CCC(OC5OC(COC6OC(CO)C(O)C(O)C6O)C(O)C(O)C5O)C4(C)C)C3(C)C(O)CC12C (centres undefined) [Mogroside Ⅴ] | 0.0038
23 | CC1(C)[C@H](OC(=O)c2ccccc2)CC[C@]2(C)C3=C([C@@H](O)C[C@@H]12)[C@@]1(C)CC[C@@]2(C)CC[C@@](C)(COC(=O)c4ccccc4)C[C@H]2[C@]1(C)CC3 [3,29-Dibenzoyl Rarounitriol] | 0.103
24 | Cc1nc(C)c(C)nc1C [Ligustrazine hydrochloride] | 0.079
25 | O=C(/C=C/c1ccc(O)c(O)c1)O[C@@H]1CC(O)(C(=O)O)C[C@@H](OC(=O)/C=C/c2ccc(O)c(O)c2)C1O (some centres undefined) [Isochlorogenic acid A] | 0.0109

Row | Structure (SMILES) | HR repair efficiency (log10)
26 | C[C@H](CCC(=O)O)[C@H]1CC[C@H]2[C@@H]3[C@H](O)C[C@@H]4C[C@H](O)CC[C@]4(C)[C@H]3CC[C@]12C [Chenodeoxycholic Acid] | 0.00712
27 | c1cc2c(cc1O[C@H]1OC[C@H]3[C@@H]1CO[C@@H]3c1ccc3c(c1)OCO3)OCO2 [Sesamolin] | 0.22
28 | O=C(O)/C=C/c1ccc(O)cc1 [P-Coumaric Acid] | 0.212
29 | O=C(O)CCC(=O)O [Succinic acid] | 0.102
30 | C[C@@H]1CC[C@@]2(OC1)O[C@H]1C[C@H]3[C@@H]4CC=C5C[C@@H](O)C[C@@H](O[C@@H]6O[C@H](C)[C@H](O)[C@H](O[C@@H]7OC[C@@H](O)[C@H](O)[C@H]7O)[C@H]6O[C@@H]6O[C@@H](C)[C@H](O)[C@@H](O)[C@H]6O)[C@]5(C)[C@H]4CC[C@]3(C)[C@H]1[C@@H]2C [Ophiopogonin D] | -0.0693
31 | Cc1c(O)cc2c(c1O)C(=O)c1ccc(O)c(O)c1C2=O [3-Hydroxymorindone] | 0.0716
32 | CC(C)(O)CCc1c(O)cc(O)c2c(=O)c(O)c(-c3ccc(O)cc3)oc12 [Noricaritin] | -0.128
33 | CC(=O)O[C@@H]1C[C@@]23C[C@@]24CC[C@H](O[C@@H]2OC[C@@H](O)[C@H](O)[C@H]2O)C(C)(C)[C@@H]4CC=C3[C@]2(C)C[C@@H]3OC4(C[C@@H](C)[C@@H]3[C@@]12C)OC(O)C1(C)OC41 (some centres undefined) [Cimicifugoside] | 0.0562
34 | C[C@@H]1O[C@@H](O[C@H]2C(=O)c3c(O)cc(O)cc3O[C@@H]2c2ccc(O)c(O)c2)[C@H](O)[C@H](O)[C@H]1O [Astilbin] | 0.109
35 | C[C@@H]1O[C@@H](OC[C@H]2O[C@@H](OCCc3ccc(O)c(O)c3)[C@H](O)[C@@H](O)[C@@H]2O)[C@H](O)[C@H](O)[C@H]1O [Forsythoside E] | 0.0386
36 | COC(=O)c1c2c(c3ccccc3c1O)OC(C)(C)C=C2 [Rubimaillin] | -0.0243
37 | O=C1C[C@@H](c2ccccc2)Oc2cc(O)cc(O)c21 [Pinocembrin] | 0.0891
38 | O=C1c2cccc(O)c2C(=O)c2c(O)cccc21 [1,8-Dihydroxyanthraquinone] | -0.106
39 | O=C1O[C@H]2[C@@H]3OC(=O)c4cc(O)c(O)c(O)c4-c4c(cc(O)c(O)c4O)C(=O)OC[C@H]2O[C@@H](OC(=O)c2cc(O)c(O)c(O)c2)[C@@H]3OC(=O)c2cc(O)c(O)c3c2[C@@H]2C1=CC(=O)[C@](O)(O3)C2(O)O [Geraniin] | 0.0593
40 | CC(C)=CCC[C@](C)(O[C@@H]1O[C@H](CO[C@@H]2OC[C@H](O)[C@H](O)[C@H]2O)[C@@H](O)[C@H](O)[C@H]1O)[C@H]1CC[C@]2(C)[C@@H]1[C@H](O)C[C@@H]1[C@@]3(C)CC[C@H](O[C@@H]4O[C@H](CO)[C@@H](O)[C@H](O)[C@H]4O[C@@H]4O[C@H](CO)[C@@H](O)[C@H](O)[C@H]4O)C(C)(C)[C@@H]3CC[C@]12C [Ginsenoside Rb2] | 0.096
41 | COC(=O)C1=CO[C@@H](O)[C@@H]2C(CO)=CC[C@H]12 [Genipin] | 0.00524
42 | O=C(O)C1=C[C@@H](O)[C@@H](O)[C@H](O)C1 [Shikimic Acid] | 0.17
43 | CC(C)C(C)C(O)C(O)C(C)C1CCC2C3COC(=O)C4CC(O)C(O)CC4(C)C3CCC12C (centres undefined) [Brassinolide] | -0.073
44 | C[C@@H]1O[C@@H](O[C@@H]2[C@@H](O)[C@H](OCCc3ccc(O)c(O)c3)O[C@H](COC(=O)/C=C/c3ccc(O)c(O)c3)[C@H]2O)[C@H](O)[C@H](O)[C@H]1O [Isoacteoside] | 0.017
